Consider ten compounds from PubChem BioAssay (NCI).

The panel holds about 79,000 compounds, 15% with a hit somewhere; the sample as a whole holds those more often. Unmarked numbers belong to inactive results. Calls of active or inactive are those of the source. No stated cut-off is given here; in the data, active means growth inhibition above about 70%; inactive means the rest.

Assay [1] can be described thus: NCI Yeast Anticancer Drug Screen. Data for the rad50 strain (AID 155).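 Further: 0% = growth of vehicle-only cultures of the same strain.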 To be noted: S. cerevisiae rad50 strain growth inhibition, active compounds read high. A digest of the protocol:
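DNA repair mutant yeast, compound exposure, growth read-out; inhibition is taken relative to vehicle.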

A short description of assay [2]: NCI Yeast Anticancer Drug Screen. Data for the mec2-1 strain (AID 157). To be noted: S. cerevisiae mec2-1 strain, active compounds read high. The gist of the method: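 Using mec2-1 yeast: add compound, measure growth, express inhibition versus vehicle-treated cultures.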
Assay [3] is described as follows: NCI Yeast Anticancer Drug Screen. Data for the sgs1 mgt1 strain (AID 161).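 Further: 0% = growth of cultures given vehicle only.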 To be noted: S. cerevisiae sgs1 mgt1 strain, active compounds read high. A digest of the protocol: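 Percent growth inhibition was derived by comparing compound-exposed mutant yeast with vehicle-exposed cultures. The strain carries alterations in DNA damage repair.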
A short description of assay [4]: NCI Yeast Anticancer Drug Screen. Data for the cln2 rad14 strain (AID 165).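 Further: 0% = growth equal to vehicle treated cultures.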 To be noted: S. cerevisiae cln2 rad14 strain, active compounds read high. A digest of the protocol: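 Yeast strain cln2 rad14, bearing defects in cell cycle control and DNA repair, serves as the test system; values reflect growth inhibition compared with vehicle.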
A short description of assay [5]: NCI Yeast Anticancer Drug Screen. Data for the bub3 strain (AID 167). To be noted: S. cerevisiae bub3 mutant strain, active compounds read high. A digest of the protocol: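 In this screen, a yeast mutant lacking normal mitotic checkpoint function is challenged with compound. Relative growth versus vehicle gives the inhibition value.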
Assay [6] is described as follows: NCI Yeast Anticancer Drug Screen. Data for the mlh1 rad18 strain (AID 175). To be noted: S. cerevisiae mlh1 rad18 strain growth inhibition, active compounds read high. The gist of the method: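 Steps: expose repair-defective yeast to compound; measure growth; express inhibition against vehicle-treated controls.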
Setting [7] is: at 5.0 µM (retest, dose inferred, filed as 0.5).
Where [8] appears, read: at 50.0 µM (retest, dose inferred, filed as 5.0).

As to `CCn1c2ccccc2n2c(=O)cc(-c3ccccc3)c(C#N)c12`, the growth inhibition in assay [1] (setting [7]) was 7%; in assay [1] (setting [8]), 2%; in assay [1] (at 50.0 µM), 27.1%; in assay [2] (setting [7]), -2%; in assay [2] (setting [8]), -2%; in assay [2] (at 50.0 µM), 12.7%. Besides, the growth inhibition is -12% in assay [3] (setting [7]); 0% in assay [3] (setting [8]); 33.6% in assay [3] (at 50.0 µM); 7% in assay [4] (setting [7]); -9% in assay [4] (setting [8]); 12.3% in assay [4] (at 50.0 µM). Moreover, the growth inhibition in assay [5] (setting [7]) is 7%; in assay [5] (setting [8]), 11%; in assay [5] (at 50.0 µM), 18.4%; in assay [6] (setting [7]), -2%; in assay [6] (setting [8]), -4%; in assay [6] (at 50.0 µM) it was 24.4%.
For `CC(=O)O[C@@H]1CC(C)C2CC2C2=C(C(O)OC2O)[C@@H]1C(C)CCC=C(C)C` (stereo not given in full), the growth inhibition in assay [1] (setting [7]) was 19%; in assay [1] (setting [8]), 98% (active); in assay [1] (at 50.0 µM) it was 91.9% (active); in assay [2] (setting [7]), 92% (active); in assay [2] (setting [8]), 99% (active); in assay [2] (at 50.0 µM) it was 93.7% (active). Further, the growth inhibition in assay [3] (setting [7]) is 25%; in assay [3] (setting [8]) it was 98% (active); in assay [3] (at 50.0 µM), 93% (active); in assay [4] (setting [7]), 86% (active); in assay [4] (setting [8]) it was 98% (active); in assay [4] (at 50.0 µM), 90% (active). For the same compound, the growth inhibition in assay [5] (setting [7]) was 99% (active); in assay [5] (setting [8]) it was 98% (active); in assay [5] (at 50.0 µM), 92.4% (active); in assay [6] (setting [7]), 78% (active); in assay [6] (setting [8]), 98% (active); in assay [6] (at 50.0 µM), 91.5% (active).
Turning to `CC(=O)NC1=C(Sc2ccc(C)cc2)C(=O)c2ccccc2C1=O`, the growth inhibition in assay [1] (setting [7]) is 63%; in assay [1] (setting [8]), 98% (active); in assay [1] (at 50.0 µM), 54.4%; in assay [2] (setting [7]) it was 96% (active); in assay [2] (setting [8]) it was 99% (active); in assay [2] (at 50.0 µM), 10.1%. Besides, the growth inhibition in assay [3] (setting [7]) is 72% (active); in assay [3] (setting [8]) it was 95% (active); in assay [3] (at 50.0 µM), 29.8%; in assay [4] (setting [7]) it was 35%; in assay [4] (setting [8]), 97% (active); in assay [4] (at 50.0 µM), -32.6%. In addition, the growth inhibition in assay [5] (setting [7]) is 67%; in assay [5] (setting [8]), 98% (active); in assay [5] (at 50.0 µM) it was 42%; in assay [6] (setting [7]), 99% (active); in assay [6] (setting [8]) it was 99% (active); in assay [6] (at 50.0 µM), 23.1%.
As for `C#CCOC(=O)Nc1nc2ccc(SC#N)cc2s1`, the growth inhibition in assay [1] (setting [7]) is 9%; in assay [1] (setting [8]), 90% (active); in assay [1] (at 50.0 µM) it was 97.8% (active); in assay [2] (setting [7]), -5%; in assay [2] (setting [8]) it was 87% (active); in assay [2] (at 50.0 µM), 96.8% (active). Moreover, the growth inhibition in assay [3] (setting [7]) was 3%; in assay [3] (setting [8]), 98% (active); in assay [3] (at 50.0 µM) it was 97.7% (active); in assay [4] (setting [7]) it was 0%; in assay [4] (setting [8]), 92% (active); in assay [4] (at 50.0 µM), 96.4% (active). For the same compound, the growth inhibition in assay [5] (setting [7]) was 14%; in assay [5] (setting [8]), 90% (active); in assay [5] (at 50.0 µM), 97.6% (active); in assay [6] (setting [7]), 4%; in assay [6] (setting [8]), 96% (active); in assay [6] (at 50.0 µM), 97.2% (active).
For `O=C1CC(c2ccccc2)c2c(ccc3ccccc23)O1` (stereo not given), the growth inhibition in assay [1] (setting [7]) was -1%; in assay [1] (setting [8]) it was 90% (active); in assay [1] (at 50.0 µM), 87% (active); in assay [2] (setting [7]) it was 1%; in assay [2] (setting [8]), 86% (active); in assay [2] (at 50.0 µM), 62.2%. For the same compound, the growth inhibition is -1% in assay [3] (setting [7]); 86% (active) in assay [3] (setting [8]); 75.2% (active) in assay [3] (at 50.0 µM); 6% in assay [4] (setting [7]); 77% (active) in assay [4] (setting [8]); 45.5% in assay [4] (at 50.0 µM). In addition, the growth inhibition was 6% in assay [5] (setting [7]); 86% (active) in assay [5] (setting [8]); 72% (active) in assay [5] (at 50.0 µM); -1% in assay [6] (setting [7]); 88% (active) in assay [6] (setting [8]); 72.8% (active) in assay [6] (at 50.0 µM).
Take `Clc1ccc(C2=CC(c3ccccc3)N3C(=N[C@H]4CCCC[C@@H]43)N2)cc1` (stereo not given in full): the growth inhibition in assay [1] (setting [7]) was 8%; in assay [1] (setting [8]), 6%; in assay [1] (at 50.0 µM) it was 55.4%; in assay [2] (setting [7]) it was 4%; in assay [2] (setting [8]) it was 4%; in assay [2] (at 50.0 µM), 54.2%. The growth inhibition in assay [3] (setting [7]) is 6%; in assay [3] (setting [8]), 17%; in assay [3] (at 50.0 µM) it was 79.2% (active); in assay [4] (setting [7]), 11%; in assay [4] (setting [8]), 33%; in assay [4] (at 50.0 µM) it was 32.2%. Further, the growth inhibition in assay [5] (setting [7]) is 14%; in assay [5] (setting [8]), 19%; in assay [5] (at 50.0 µM), 84.8% (active); in assay [6] (setting [7]), 6%; in assay [6] (setting [8]), 11%; in assay [6] (at 50.0 µM) it was 91.8% (active).
On to `O=C1Oc2ccccc2C(=O)/C1=C/N1C(=O)/C(=C/c2ccc([N+](=O)[O-])cc2)SC1=S`, for which the growth inhibition in assay [1] (setting [7]) is 2%; in assay [1] (setting [8]), 68%; in assay [1] (at 50.0 µM) it was 82.5% (active); in assay [2] (setting [7]) it was -4%; in assay [2] (setting [8]), 82% (active); in assay [2] (at 50.0 µM) it was 90% (active). The growth inhibition in assay [3] (setting [7]) was 22%; in assay [3] (setting [8]), 93% (active); in assay [3] (at 50.0 µM), 96.7% (active); in assay [4] (setting [7]) it was 3%; in assay [4] (setting [8]), 83% (active); in assay [4] (at 50.0 µM), 92.1% (active). For the same compound, the growth inhibition in assay [5] (setting [7]) was 7%; in assay [5] (setting [8]) it was 49%; in assay [5] (at 50.0 µM), 85% (active); in assay [6] (setting [7]) it was 11%; in assay [6] (setting [8]), 77% (active); in assay [6] (at 50.0 µM), 86.3% (active).
As to `CCCC(=O)Oc1ccc(OCc2ccccc2)cc1`, the growth inhibition in assay [1] (setting [7]) was -1%; in assay [1] (setting [8]), 55%; in assay [1] (at 50.0 µM), -23.8%; in assay [2] (setting [7]), -1%; in assay [2] (setting [8]) it was 55%; in assay [2] (at 50.0 µM) it was -15.1%. Further, the growth inhibition in assay [3] (setting [7]) was 0%; in assay [3] (setting [8]), 55%; in assay [3] (at 50.0 µM) it was 1.6%; in assay [4] (setting [7]), -3%; in assay [4] (setting [8]), -15%; in assay [4] (at 50.0 µM), -41.8%. For the same compound, the growth inhibition in assay [5] (setting [7]) is 23%; in assay [5] (setting [8]) it was 77% (active); in assay [5] (at 50.0 µM) it was 75.2% (active); in assay [6] (setting [7]), 0%; in assay [6] (setting [8]), 42%; in assay [6] (at 50.0 µM) it was -10.9%.
Consider `COC(=O)c1ccc(SCC(=O)c2ccc([N+](=O)[O-])o2)cc1`, for which the growth inhibition is 4% in assay [1] (setting [7]); 90% (active) in assay [1] (setting [8]); 97% (active) in assay [1] (at 50.0 µM); 4% in assay [2] (setting [7]); 98% (active) in assay [2] (setting [8]); 98% (active) in assay [2] (at 50.0 µM). Besides, the growth inhibition is 5% in assay [3] (setting [7]); 81% (active) in assay [3] (setting [8]); 79.3% (active) in assay [3] (at 50.0 µM); -4% in assay [4] (setting [7]); 96% (active) in assay [4] (setting [8]); 95.3% (active) in assay [4] (at 50.0 µM). Besides, the growth inhibition in assay [5] (setting [7]) is -5%; in assay [5] (setting [8]), 46%; in assay [5] (at 50.0 µM) it was 60.4%; in assay [6] (setting [7]), 2%; in assay [6] (setting [8]), 79% (active); in assay [6] (at 50.0 µM), 98.5% (active).
Consider `COC(=O)/C=C/c1cccc[n+]1[O-]`, for which the growth inhibition in assay [1] (setting [7]) is 3%; in assay [1] (setting [8]), -6%; in assay [1] (at 50.0 µM), 44.6%; in assay [2] (setting [7]), 3%; in assay [2] (setting [8]), -4%; in assay [2] (at 50.0 µM), -2.85%. Also, the growth inhibition in assay [3] (setting [7]) is 4%; in assay [3] (setting [8]) it was -6%; in assay [3] (at 50.0 µM), 0.55%; in assay [4] (setting [7]) it was 4%; in assay [4] (setting [8]), -15%; in assay [4] (at 50.0 µM), 54.8%. The growth inhibition in assay [5] (setting [7]) was 4%; in assay [5] (setting [8]) it was 0%; in assay [5] (at 50.0 µM), -4.4%; in assay [6] (setting [7]), -1%; in assay [6] (setting [8]), -11%; in assay [6] (at 50.0 µM), 17.8%.
